Our source for the outcome and AC50 values is PubChem BioAssay (EPA / NIEHS).

Results filed as inconclusive are left out. Active and inactive are the calls of the source. Rule for the calls: active = hit-call score of the fitted dose curve at least 0.9, where 1 is the maximum; inconclusive = response in the unintended direction; inactive = score below 0.9.

In the assay the target is Nucleoli Translocation, AR (gene 367) (UniProt P10275). The experiment in a line: UPITT_HCI_U2OS_AR_TIF2_Nucleoli_Antagonist: University of Pittsburgh U2OS Androgen Receptor-Transcriptional Intermediary Factor 2 (AR-TIF2) Antagonism High Content Imaging Assay for Nucleoli Translocation (AID 2283997). The text has this: UPITT_AR_TIF2_PPIB is a cell-based, high-content imaging assay that uses U2OS, a human osteosarcoma cell line, expressing a human androgen receptor fused to red fluorescent protein and the coactivator TIF2 fused to green fluorescent protein. UPITT_HCI_U2OS_AR_TIF2_Nucleoli_Antagonist is one of four assay components measured from the UPITT_AR_TIF2_PPIB assay. It is designed to make measurements of red fluorescence localized in the nucleolar region of the cell nucleus as detected with high-content fluorescent imaging.Data from the assay component UPITT_HCI_U2OS_AR_TIF2_Nucleoli_Antagonist was analyzed into 1 assay endpoint. This assay endpoint, UPITT_HCI_U2OS_AR_TIF2_Nucleoli_Antagonist, was analyzed in the positive analysis fitting direction relative to DHT as the baseline of activity. Using a type of binding reporter, measures of receptor for loss-of-signal activity can be used to understand the binding at the pathway-level as it relates to the gene AR.
Nucleoli Translocation, AR (gene 367), sequence (P10275 whole entry, looked up, the tested form may be a part): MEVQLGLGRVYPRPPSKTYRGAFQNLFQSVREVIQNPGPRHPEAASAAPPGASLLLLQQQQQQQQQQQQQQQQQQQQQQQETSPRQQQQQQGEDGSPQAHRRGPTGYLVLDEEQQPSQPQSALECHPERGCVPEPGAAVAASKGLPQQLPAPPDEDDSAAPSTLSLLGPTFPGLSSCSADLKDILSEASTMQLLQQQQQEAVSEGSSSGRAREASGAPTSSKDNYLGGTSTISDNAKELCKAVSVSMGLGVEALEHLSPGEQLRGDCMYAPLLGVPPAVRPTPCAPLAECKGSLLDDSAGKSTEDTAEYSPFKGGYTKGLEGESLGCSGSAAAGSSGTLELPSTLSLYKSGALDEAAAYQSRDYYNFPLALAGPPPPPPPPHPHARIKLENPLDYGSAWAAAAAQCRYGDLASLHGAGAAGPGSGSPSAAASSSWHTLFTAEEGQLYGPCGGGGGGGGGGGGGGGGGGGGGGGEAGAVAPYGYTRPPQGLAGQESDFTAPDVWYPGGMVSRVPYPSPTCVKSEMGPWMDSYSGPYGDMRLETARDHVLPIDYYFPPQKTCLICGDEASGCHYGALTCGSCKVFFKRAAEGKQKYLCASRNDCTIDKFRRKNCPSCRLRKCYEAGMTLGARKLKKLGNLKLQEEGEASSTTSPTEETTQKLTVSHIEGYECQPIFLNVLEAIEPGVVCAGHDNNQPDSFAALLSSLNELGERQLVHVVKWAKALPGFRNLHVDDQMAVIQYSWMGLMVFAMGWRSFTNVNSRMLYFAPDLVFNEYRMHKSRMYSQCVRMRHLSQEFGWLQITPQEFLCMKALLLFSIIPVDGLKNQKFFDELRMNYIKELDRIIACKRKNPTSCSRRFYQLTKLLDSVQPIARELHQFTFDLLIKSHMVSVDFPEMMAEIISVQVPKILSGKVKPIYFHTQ
Daughter plates containing 2 uL of 10 mM compounds in DMSO were prepared and replicated from the 384-well Library of Pharmacologically Active Compounds (LOPAC) master plates using the Bravo outfitted with a 384-well transfer head. Aluminum adhesive plate seals were applied with an Abgene Seal-IT 100 (Rochester, NY) plate sealer, and the plates were stored at -20 C in a Matrical MatriMinistore (Spokane, WA) automated compound storage and retrieval system. For screening, LOPAC daughter plates were withdrawn from -20C storage, thawed to ambient temperature, centrifuged 1-2 min at 50 g, and the plate seals were removed before the transfer of 98 uL of serum-free tissue culture medium (SFM) into wells using the BioTek Microflo liquid handler (BioTek, Winooski, VT) to generate a 200 uM intermediate stock concentration of library compounds (2.0% DMSO). The diluted compounds were mixed by repeated aspiration and dispensation using a 384-well P30 dispensing head on the Evolution P3 (EP3) liquid handling platform (PerkinElmer, Waltham, MA) and then 5 uL of diluted compounds was transferred to the wells of assay plates. In the LOPAC screen, compounds were individually tested at a final concentration of 20 uM (0.2% DMSO). After the diluted compounds had been transferred from the daughter plates to the primary HCS assay plates, aluminum adhesive plate seals were applied and the diluted daughter plates were stored frozen at -20C. To confirm active compounds identified in the primary screen, we withdrew the LOPAC daughter plates containing the 200 uM intermediate concentration of library compounds (2.0% DMSO) from -20C storage, thawed them to ambient temperature, centrifuged them for 1-2 min at 50 g, and removed the plate seals. A work list was generated to direct the Multiprobe Janus liquid handling platform (PerkinElmer) to cherry pick 75 uL from the wells of the diluted daughter plates that were flagged active in the primary screen and to reformat these into a 384-well plate hit confirmation daughter plate. Five microliters of primary HCS active compounds was then transferred into triplicate wells of assay plates using a 384-well P30 dispensing head on the Evolution P3 (EP3) liquid handling platform (PerkinElmer). […] Daughter plates containing 2 uL of the serially diluted compounds in DMSO were prepared and replicated from the 384-well serial dilution master plates using the Bravo outfitted with a 384-well transfer head. Aluminum adhesive plate seals were applied and plates were stored at -20C. […] The ImageXpress Ultra (IXU) platform (Molecular Devices LLC, Sunnyvale, CA) and The ImageXpress Micro (IXM) platform were used for imaging.
Regarding `CCc1cccc(C)c1N`, the call was inactive.
Regarding `Cc1ccc(C)c(OCCCC(C)(C)C(=O)O)c1`, the result was inactive.
Turning to `COc1cc(O)c(C(=O)c2ccccc2)cc1S(=O)(=O)O`, the result was inactive.
The same measure, in the same setting: under `N#Cc1ccc(C(c2ccc(C#N)cc2)n2cncn2)cc1` stands “inactive”.
For `Oc1ccc(-c2ccccc2)c(Cl)c1`, the AC50 – broadly, the concentration at which the activity in the assay is half-maximal – was 13.8 µM (active).
Take `O=C(O)c1ccc2c(c1)C(=O)OC2=O`: the result was inactive.
Still for that read-out and setting: the value for `CC(=O)OCc1ccccc1` was “inactive”.
In the case of `C=C1C[C@H]2[C@@H]3C=C(C)C4=CC(=O)CC[C@]4(C)[C@H]3CC[C@]2(C)[C@@]1(OC(C)=O)C(C)=O`, the AC50 is 0.0947 µM (active).
The same measure, in the same setting: the value for `c1ccc2c(c1)[nH]c1ccccc12` was 8.38 µM (active).
In the case of `CCC(C)c1ccccc1` (stereo not given), the call was inactive.
`Oc1ccc(/C=C/c2cc(O)cc(O)c2)cc1`: the AC50 was 5.07 µM (active).
Regarding `CCCCCC[C@@H](O)C/C=C\CCCCCCCC(=O)OCC(O)CO` (stereo not given in full), the compound was called inactive.
Regarding `CN(C)Cc1cc(CN(C)C)c(O)c(CN(C)C)c1`, the call was inactive.
Still for that read-out and setting: under `CCCCC(CC)COC(=O)/C=C/c1ccc(OC)cc1` (stereo not given) stands “inactive”.
Consider `COc1ccc(C(=O)c2ccccc2)c(O)c1`, for which the AC50 is 50 µM (active).
